Test results: PubChem BioAssay (NCI)
Values joined by “and” are separate entries in the source; they are usually repeats but may differ in a detail not shown here. Identical values can stand only once. About 83,000 compounds went through this panel and 20% of them were active in at least one assay; those are over-represented in the sample as a whole.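 Testing used 96-well plates and a 48-hour single-concentration exposure. Example: -40 means 40% of the starting cells died.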 Active and inactive are the calls of the source. Rule for the calls: active = growth percent below 10; inactive = the rest.

Assays:
Experiment in all cases: NCI-60 one-dose screen, 48 h (100 = growth as untreated, 0 = no growth, -100 = all killed)
HCT-15 colon = conditions: 10 µM unless noted
HT29 colon = conditions: 10 µM unless noted
SNB-75 CNS = conditions: 10 µM unless noted
SNB-19 CNS = conditions: 10 µM unless noted
U251 CNS = conditions: 10 µM unless noted
PC-3 prostate = conditions: 10 µM unless noted
SK-MEL-5 melanoma = conditions: 10 µM unless noted
UACC-62 melanoma = test system: UACC-62 melanoma
LOX IMVI melanoma = conditions: 10 µM unless noted
SK-MEL-28 melanoma = conditions: 10 µM unless noted
SK-MEL-2 melanoma = conditions: 10 µM unless noted
EKVX NSCLC = conditions: 10 µM unless noted
SN12C renal = conditions: 10 µM unless noted
UO-31 renal = conditions: 10 µM unless noted
TK-10 renal = test system: TK-10 renal
ACHN renal = conditions: 10 µM unless noted
CAKI-1 renal = conditions: 10 µM unless noted
A498 renal = conditions: 10 µM unless noted
CCRF-CEM leukemia = conditions: 10 µM unless noted
MOLT-4 leukemia = conditions: 10 µM unless noted

Measured: growth

O=C1C(=C(O)c2ccccc2)C(=O)c2ccccc21
inactive: HCT-15 colon 102% | HT29 colon 109% | SNB-75 CNS 76.5% | SNB-19 CNS 98.1% | U251 CNS 109% | PC-3 prostate 94.5% | SK-MEL-5 melanoma 107% | UACC-62 melanoma; 10 µM unless noted 96% | LOX IMVI melanoma 99% | SK-MEL-28 melanoma 105% | SK-MEL-2 melanoma 105% | EKVX NSCLC 104% | SN12C renal 102% | UO-31 renal 85.5% | TK-10 renal; 10 µM unless noted 111% | ACHN renal 103% | CAKI-1 renal 92.9% | A498 renal 123% | CCRF-CEM leukemia 73.7% | MOLT-4 leukemia 116%

CC[C@]12CN3CCc4c([nH]c5ccccc45)[C@@](C(=O)OC)(c4cc5c(cc4OC)N(C)[C@H]4[C@@](O)(C(=O)OC)[C@H](OC(C)=O)[C@]6(CC)C=CCN7CC[C@]54[C@@H]76)CC(C3)[C@H]1O2 (some centres not stated)
88% (inactive) and -96.5% (active): TK-10 renal; 100 µM
active: HT29 colon 2.74% | SNB-75 CNS -2.51% | SK-MEL-5 melanoma -26.4% | A498 renal -12.3% | CCRF-CEM leukemia 5.37%
inactive: HCT-15 colon 29% | SNB-19 CNS 26.9% | U251 CNS 16% | PC-3 prostate 15.5% | UACC-62 melanoma; 10 µM 26.6% | LOX IMVI melanoma 19.5% | SK-MEL-28 melanoma 60.2% | SK-MEL-2 melanoma 31% | EKVX NSCLC 28.4% | SN12C renal 29.1% | UO-31 renal 32.8% | TK-10 renal; 10 µM 27.6% | ACHN renal 40.5% | CAKI-1 renal 38.9% | MOLT-4 leukemia 25.7%
94.4% (inactive) and -98.3% (active): UACC-62 melanoma; 100 µM

O=C(N/N=C/c1ccc(O)cc1O)c1cccc(Nc2ccnc(C(F)(F)F)c2)c1
inactive: HCT-15 colon 27.3% | HT29 colon 41.6% | SNB-75 CNS 32.2% | SNB-19 CNS 35.5% | U251 CNS 32.1% | PC-3 prostate 61% | SK-MEL-5 melanoma 33.7% | LOX IMVI melanoma 13.7% | SK-MEL-28 melanoma 31.1% | SK-MEL-2 melanoma 60.7% | EKVX NSCLC 28% | SN12C renal 25% | UO-31 renal 34.7% | TK-10 renal; 10 µM unless noted 42.6% | ACHN renal 30.3% | CAKI-1 renal 40.3% | A498 renal 44.9% | MOLT-4 leukemia 12.2%
active: UACC-62 melanoma; 10 µM unless noted -8.61% | CCRF-CEM leukemia 6.22%

COc1ccc(Cl)cc1Nc1nc(C(F)(F)F)ccc1C(=O)N/N=C/c1ccc(N(C)C)cc1
inactive: HCT-15 colon 87.3% | HT29 colon 107% | SNB-75 CNS 88.8% | SNB-19 CNS 86% | U251 CNS 92.6% | PC-3 prostate 97.3% | SK-MEL-5 melanoma 95.6% | UACC-62 melanoma; 10 µM unless noted 102% | LOX IMVI melanoma 95.2% | SK-MEL-28 melanoma 88.2% | SK-MEL-2 melanoma 82.5% | EKVX NSCLC 121% | SN12C renal 98.2% | UO-31 renal 98.3% | TK-10 renal; 10 µM unless noted 95.9% | ACHN renal 96.6% | CAKI-1 renal 116% | A498 renal 109% | MOLT-4 leukemia 90.4%
active: CCRF-CEM leukemia -17.6%

CCCCC1COc2cccc3c2N1C=C/C3=C\C(=O)N(C)c1cccc(Cl)c1 (configuration not stated)
inactive: HCT-15 colon 99.4% | HT29 colon 109% | SNB-75 CNS 93% | SNB-19 CNS 91.5% | U251 CNS 101% | PC-3 prostate 89.6% | SK-MEL-5 melanoma 102% | UACC-62 melanoma; 10 µM unless noted 85.9% | LOX IMVI melanoma 99% | SK-MEL-28 melanoma 104% | SK-MEL-2 melanoma 121% | EKVX NSCLC 95.8% | SN12C renal 94.2% | UO-31 renal 78% | TK-10 renal; 10 µM unless noted 112% | ACHN renal 98.5% | CAKI-1 renal 78.9% | A498 renal 94.6% | CCRF-CEM leukemia 97.2% | MOLT-4 leukemia 86.6%

COC1/C=C/OC2(C)Oc3c(C)c(O)c4c(O)c(c(C=NOC(c5ccccc5)c5ccccc5)c(O)c4c3C2=O)NC(=O)/C(C)=C/C=C/C(C)C(O)C(C)C(O)C(C)C(OC(C)=O)C1C (configuration not stated)
active: HT29 colon -12.1% | PC-3 prostate 9.81% | SK-MEL-5 melanoma 6.07% | UACC-62 melanoma; 10 µM unless noted -4.64% | LOX IMVI melanoma 0.468% | SK-MEL-28 melanoma -7.28% | SK-MEL-2 melanoma -24.9% | MOLT-4 leukemia 5.43%
inactive: HCT-15 colon 13.2% | SNB-75 CNS 17.2% | SNB-19 CNS 30.8% | U251 CNS 10.4% | EKVX NSCLC 20.4% | SN12C renal 17.3% | UO-31 renal 27.2% | TK-10 renal; 10 µM unless noted 30.9% | ACHN renal 20.3% | CAKI-1 renal 14% | A498 renal 58.5% | CCRF-CEM leukemia 13.5%

Cc1ccc(C(=O)Nc2ccc(CN3CCN(C)CC3)c(C(F)(F)F)c2)cc1C#Cc1cnc(N)cc1C#N
active: HCT-15 colon -69.8% | HT29 colon -65.1% | SNB-75 CNS -81.1% | SNB-19 CNS 3.23% | U251 CNS -73.6% | PC-3 prostate -33.9% | SK-MEL-5 melanoma -86.5% | UACC-62 melanoma; 10 µM unless noted -38.5% | LOX IMVI melanoma -90.1% | SK-MEL-28 melanoma -83.3% | SK-MEL-2 melanoma -43% | EKVX NSCLC -36.8% | SN12C renal -52.9% | UO-31 renal -55.7% | ACHN renal -85.7% | CAKI-1 renal -48% | A498 renal -37% | CCRF-CEM leukemia -8.11% | MOLT-4 leukemia -54.7%
inactive: TK-10 renal; 10 µM unless noted 14.7%
